Source: PubChem BioAssay (Tox21)
Results filed as inconclusive are left out. Active and inactive are the calls of the source. Unless noted, calls come from the whole dose curve; as a rule, active = well fitted curve in the direction sought with a large enough effect in the repeat runs; inconclusive = weak or mixed curves; inactive = no such curve, though single readings can be large; an effect the other way counts as inactive or inconclusive.

Assays:
[1] = qHTS assay to test for compound auto fluorescence at 535 nm (green) in HEK293 cells (AID 720680)
[2] = qHTS assay to test for compound auto fluorescence at 460 nm (blue) in HEK293 cell free culture (AID 720681)
Summary of the method: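 Compounds were added to cell-free DMEM with 10% FBS and fluorescence read directly. The blue channel used 405 nm excitation and 460 nm emission, with triamterene as the reference fluorophore.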

[3] = qHTS assay to test for compound auto fluorescence at 535 nm (green) in HEK293 cell free culture (AID 720682)
Summary of the method: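 Steps: dispense DMEM/10% FBS into empty wells; pin in compound or DMSO; measure fluorescence at 485/535 nm. Values are fluorescein equivalents.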

[4] = qHTS assay to test for compound auto fluorescence at 590 nm (red) in HEK293 cell free culture (AID 720683)
Summary of the method: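 Cell-free wells of DMEM with 10% FBS received compound, and intrinsic fluorescence was read at excitation/emission 540/590 nm. Values expressed as equivalence to Rose Bengal sodium.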

[5] = qHTS assay to test for compound auto fluorescence at 590 nm (red) in HepG2 cell free culture (AID 720684)
Summary of the method: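 Compound was pinned into wells holding MEM with 10% FBS and no cells, and red fluorescence was read at Ex/Em 540/590 nm. Signal is expressed as auto fluorescence equivalency relative to Rose Bengal sodium.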

[6] = qHTS assay to test for compound auto fluorescence at 460 nm (blue) in HepG2 cell free culture (AID 720685)
Summary of the method: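 Compound (23 nL) or DMSO pinned into cell-free MEM with 10% FBS; blue fluorescence read at 405/460 nm excitation/emission, expressed as auto-fluorescence equivalency to triamterene.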

[7] = qHTS assay to test for compound auto fluorescence at 535 nm (green) in HepG2 cell free culture (AID 720686)
[8] = qHTS assay to test for compound auto fluorescence at 460 nm (blue) in HepG2 cells (AID 720687)
Summary of the method: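 HepG2 cells in MEM with 10% FBS, attached overnight at 37 C, were exposed to compound or DMSO for 1 hr at 37 C, 5% CO2. Blue fluorescence was read at 405/460 nm, with triamterene as reference fluorophore.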

[9] = molecular target: Glucocorticoid receptor (Homo sapiens) (UniProt P04150); test: qHTS assay to identify small molecule agonists of the glucocorticoid receptor (GR) signaling pathway (AID 720691; active = well fitted activation curve with a large enough effect in the signal ratio in the repeat runs, not every such curve was filed as active; the % refers to the signal ratio)
Chain of Glucocorticoid receptor (Homo sapiens) (P04150 whole entry, looked up): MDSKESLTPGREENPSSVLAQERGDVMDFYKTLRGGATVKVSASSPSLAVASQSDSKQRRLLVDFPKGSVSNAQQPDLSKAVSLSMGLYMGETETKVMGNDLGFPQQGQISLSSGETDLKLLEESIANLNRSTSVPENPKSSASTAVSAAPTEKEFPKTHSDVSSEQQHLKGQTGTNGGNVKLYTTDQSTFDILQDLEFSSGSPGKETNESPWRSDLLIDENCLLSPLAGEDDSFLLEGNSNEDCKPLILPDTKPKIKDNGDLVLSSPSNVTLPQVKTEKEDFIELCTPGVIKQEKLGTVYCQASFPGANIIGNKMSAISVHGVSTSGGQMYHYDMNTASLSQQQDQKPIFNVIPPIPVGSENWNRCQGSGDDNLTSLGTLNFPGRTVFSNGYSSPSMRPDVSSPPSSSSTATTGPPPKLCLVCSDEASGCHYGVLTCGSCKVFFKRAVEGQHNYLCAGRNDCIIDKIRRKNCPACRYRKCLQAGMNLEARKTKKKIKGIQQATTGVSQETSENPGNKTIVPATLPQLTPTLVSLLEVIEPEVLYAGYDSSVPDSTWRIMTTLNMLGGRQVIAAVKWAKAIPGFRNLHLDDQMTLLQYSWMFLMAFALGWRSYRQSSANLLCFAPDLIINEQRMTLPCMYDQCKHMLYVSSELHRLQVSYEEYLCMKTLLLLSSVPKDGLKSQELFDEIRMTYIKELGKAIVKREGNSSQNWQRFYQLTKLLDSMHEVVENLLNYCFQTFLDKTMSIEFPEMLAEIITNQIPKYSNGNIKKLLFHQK
Summary of the method: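 Fluorescence intensity from LiveBLAzer B/G FRET substrate (2 h, room temperature) reports beta-lactamase expression driven by the glucocorticoid response element in GR-bla HeLa cells after 18 h compound exposure at 37 C.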

[10] = molecular target: Glucocorticoid receptor (Homo sapiens) (UniProt P04150); test: qHTS assay to identify small molecule antagonists of the glucocorticoid receptor (GR) signaling pathway (AID 720692; active = well fitted inhibition curve with a large enough effect in the signal ratio in the repeat runs, not every such curve was filed as active; the % refers to the signal ratio)
Summary of the method: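 HeLa GR-bla cells; cmpd + dex 5 nM final, 18 h 37 C; LiveBLAzer B/G FRET substrate 2 h RT; fluorescence intensity read. Antagonist mode, qHTS.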

[11] = qHTS assay to identify small molecule antagonists of the glucocorticoid receptor (GR) signaling pathway - cell viability counter screen (AID 720693); note: nearly all actives have a fitted effect of over 55% in size
[12] = qHTS assay for identifying genotoxic compounds that show differential cytotoxicity against isogenic chicken DT40 cell lines with known DNA damage response pathways - Rev3 mutant cell line (AID 743014); note: nearly all actives have a fitted effect of over 55% in size
[13] = qHTS assay for identifying genotoxic compounds that show differential cytotoxicity against isogenic chicken DT40 cell lines with known DNA damage response pathways - Rad54/Ku70 mutant cell line (AID 743015); note: nearly all actives have a fitted effect of over 60% in size
[14] = qHTS assay to identify small molecule antagonists of the androgen receptor (AR) signaling pathway - cell viability counter screen (AID 743033; note: nearly all actives have a fitted effect of over 45% in size)
[15] = molecular target: Androgen receptor (Homo sapiens) (UniProt P10275); test: qHTS assay to identify small molecule antagonists of the androgen receptor (AR) signaling pathway (AID 743035; active = well fitted inhibition curve with a large enough effect in the signal ratio in the repeat runs, not every such curve was filed as active; the % refers to the signal ratio)
Chain of Androgen receptor (Homo sapiens) (P10275 whole entry, looked up): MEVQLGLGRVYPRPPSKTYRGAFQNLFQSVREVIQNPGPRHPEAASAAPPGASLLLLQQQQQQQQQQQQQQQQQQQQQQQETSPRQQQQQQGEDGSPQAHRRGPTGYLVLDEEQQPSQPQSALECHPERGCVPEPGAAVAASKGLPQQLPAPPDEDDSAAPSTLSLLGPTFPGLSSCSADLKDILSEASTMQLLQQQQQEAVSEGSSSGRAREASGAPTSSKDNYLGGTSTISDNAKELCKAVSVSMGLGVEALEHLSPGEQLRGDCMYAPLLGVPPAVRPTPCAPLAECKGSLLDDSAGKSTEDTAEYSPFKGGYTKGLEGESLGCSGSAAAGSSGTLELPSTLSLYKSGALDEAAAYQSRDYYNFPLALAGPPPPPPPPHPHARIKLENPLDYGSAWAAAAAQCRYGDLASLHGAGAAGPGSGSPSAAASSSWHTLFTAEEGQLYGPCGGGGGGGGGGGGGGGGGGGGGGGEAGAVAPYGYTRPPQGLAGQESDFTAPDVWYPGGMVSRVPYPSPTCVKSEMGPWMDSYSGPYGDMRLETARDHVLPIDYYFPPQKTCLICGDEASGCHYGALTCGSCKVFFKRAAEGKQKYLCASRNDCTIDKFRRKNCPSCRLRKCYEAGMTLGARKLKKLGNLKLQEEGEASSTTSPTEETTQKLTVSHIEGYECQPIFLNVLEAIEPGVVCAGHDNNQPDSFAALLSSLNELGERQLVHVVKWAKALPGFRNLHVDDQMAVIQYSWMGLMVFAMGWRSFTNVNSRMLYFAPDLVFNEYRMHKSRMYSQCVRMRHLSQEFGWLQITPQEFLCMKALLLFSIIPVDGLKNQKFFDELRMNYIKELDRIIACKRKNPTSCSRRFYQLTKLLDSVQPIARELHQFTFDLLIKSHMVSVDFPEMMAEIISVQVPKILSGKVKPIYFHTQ
Summary of the method: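 Fluorescence from a beta-lactamase FRET substrate (LiveBLAzer B/G, 2 h, room temperature) measured inhibition of R1881-stimulated signaling in GeneBLAzer AR-UAS-bla HEK293 cells exposed to compound for 16 h at 37C.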

[16] = molecular target: Androgen receptor (Homo sapiens) (UniProt P10275); test: qHTS assay to identify small molecule agonists of the androgen receptor (AR) signaling pathway (AID 743036; active = well fitted activation curve with a large enough effect in the signal ratio in the repeat runs, with a control signal flat, not every such curve was filed as active; the % refers to the signal ratio)
Summary of the method: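 Reporter line: GeneBLAzer AR-UAS-bla-GripTite (HEK293). Steps: plate cells, 4 h rest, add compounds, 16 h at 37C, add LiveBLAzer B/G substrate, 2 h at RT, read fluorescence.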

[17] = molecular target: Androgen receptor (Homo sapiens) (UniProt P10275); test: qHTS assay to identify small molecule agonists of the androgen receptor (AR) signaling pathway using the MDA cell line (AID 743040; note: nearly all actives have a fitted effect of over 20% in size)
Summary of the method: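 MDA-kb2 breast carcinoma cells carrying MMTV-luciferase (responsive to AR and GR), plated 5 h then treated 16 h with compounds at 37C, 0% CO2. Read-out was ONE-Glo luminescence after 30 min at room temperature.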

[18] = molecular target: Androgen receptor (Homo sapiens) (UniProt P10275); test: qHTS assay to identify small molecule antagonists of the androgen receptor (AR) signaling pathway using the MDA cell line (AID 743042; note: nearly all actives have a fitted effect of over 55% in size)
Summary of the method: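 MDA-kb2 breast carcinoma cells carrying MMTV-luciferase (AR/GR responsive) were co-treated with compounds and the agonist R1881 for 16 h at 37C. Inhibition read as ONE-Glo luminescence; CellTiter-Fluor fluorescence measured in parallel for cytotoxicity.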

[19] = qHTS assay for identifying genotoxic compounds that show differential cytotoxicity against isogenic chicken DT40 cell lines with known DNA damage response pathways - wild type cell line (AID 743012); note: nearly all actives have a fitted effect of over 60% in size
Summary of the method: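 Wild type DT40, 300 cells/well, ~0.5 h settle at 37 C/5% CO2; compounds in DMSO added by pintool; 40 h at 37 C/5% CO2; CellTiter-Glo, 30 min RT; luminescence.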

[20] = qHTS assay to identify small molecule antagonists of the androgen receptor (AR) signaling pathway using the MDA cell line - cell viability counter screen (AID 743041; note: nearly all actives have a fitted effect of over 45% in size)
Summary of the method: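 MDA-kb2 AR-luc cells (MMTV-luciferase, AR/GR responsive) treated with compounds plus R1881 agonist for 16 h at 37C. CellTiter-Fluor added at 15.5 h; fluorescence read after 30 min in the same wells.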
% is set by controls: 0 for no effect and ±100 for the full control effect.

N[C@@H](CCC(=O)Nc1ccc([N+](=O)[O-])cc1)C(=O)O
inactive: outcome [1] | outcome [2] | outcome [3] | outcome [4] | outcome [5] | outcome [6] | outcome [7] | outcome [8] | Potency [9] | outcome [10] | outcome [11] | Potency [12] | Potency [13] | Potency [14] | Potency [15] | outcome [16] | outcome [17] | Potency [18]

O=C(O)CCSSCCC(=O)O
inactive: outcome [1] | outcome [2] | outcome [3] | outcome [4] | outcome [5] | outcome [6] | outcome [7] | outcome [8] | Potency [9] | outcome [10] | outcome [11] | Potency [19] | Potency [12] | Potency [13] | Potency [14] | Potency [15] | outcome [16] | outcome [17] | Potency [20] | Potency [18]

CCCCCCN
inactive: outcome [1] | outcome [2] | outcome [3] | outcome [4] | outcome [5] | outcome [6] | outcome [7] | outcome [8] | Potency [9] | outcome [10] | outcome [11] | Potency [19] | Potency [12] | Potency [13] | Potency [14] | Potency [20]

Nc1cccc(O)c1
inactive: outcome [1] | outcome [2] | outcome [3] | outcome [4] | outcome [5] | outcome [6] | outcome [7] | outcome [8] | Potency [9] | outcome [10] | outcome [11] | Potency [19] | Potency [12] | Potency [14] | Potency [20]

Cc1cc(NC(=O)C2=C(O)c3ccccc3S(=O)(=O)N2C)no1
inactive: outcome [1] | outcome [2] | outcome [3] | outcome [4] | outcome [5] | outcome [6] | outcome [7] | outcome [8] | Potency [9] | outcome [10] | outcome [11] | Potency [19] | Potency [12] | Potency [13] | Potency [14] | Potency [20]

N[C@@H](COP(=O)(O)O)C(=O)O
inactive: outcome [1] | outcome [2] | outcome [3] | outcome [4] | outcome [5] | outcome [6] | outcome [7] | outcome [8] | Potency [9] | outcome [10] | outcome [11] | Potency [19] | Potency [12] | Potency [13] | Potency [14]

COc1ccc(C2CNC(=O)C2)cc1OC1CCCC1 (configuration not stated)
inactive: fluorescence, % of fluorescein [1] 0.0387% [at 18.6 µM] | fluorescence, % of fluorescent control [2] -0.0755% [at 18.6 µM] | activity change [3] 0.0153% [at 18.6 µM] | fluorescence, % of fluorescent control [4] -0.222% [at 18.6 µM] | fluorescence, % of Rose Bengal [5] 0.472% [at 18.6 µM] | fluorescence, % of fluorescent control [6] -0.0095% [at 18.6 µM] | fluorescence, % of fluorescein control [7] -0.0056% [at 18.6 µM] | fluorescence, % of fluorescent control [8] -0.0914% [at 18.6 µM] | Potency [9] | outcome [10] | outcome [11] | Potency [19] | Potency [12] | Potency [13] | Potency [14] | Potency [20]

CC(=O)c1sc(C)nc1C
inactive: outcome [1] | outcome [2] | outcome [3] | outcome [4] | outcome [5] | outcome [6] | outcome [7] | outcome [8] | Potency [9] | outcome [10] | outcome [11] | Potency [19] | Potency [12] | Potency [13] | Potency [14] | Potency [20]
